Here are results for 40 compounds from PubChem BioAssay (Tox21).

Results filed as inconclusive are left out. Entries that show only a call come without a potency. A number with no mark means an inactive call. Activity calls are given as the source filed them. Calls come from the whole dose curve; as a rule, active = well fitted cell-killing curve with a large enough effect in the repeat runs; inconclusive = weak or mixed curves, or effect the other way; inactive = flat fitted curve, though single readings scatter.

This assay is described as follows: qHTS RealTime-Glo MT Cell Viability Assay in HepG2 cells - 40 hour (AID 1224870). Note: nearly all actives have a fitted effect of over 50% in size. As to conditions: RealTime-Glo luminescence; series mostly up to 76.8 µM. From the text: National Center for Advancing Translational Sciences [NCATS]
NIH Chemical Genomics Center [NCGC]
U.S. Environmental Protection Agency [EPA]
National Institutes of Environmental Health Sciences [NIEHS]
National Toxicology Program [NTP]
U.S. Food and Drug Administration [FDA]
Measure of cell viability is critical in the cell-base assay. Analysis of cell viability is necessary for the characterization of cell responses to cytotoxic drugs and environmental stress. A RealTime-Glo MT Cell Viability Assay to monitor cell viability in real time of continues cell culture during 40 hours of compound treatment was used to screen Tox21 10K library compounds in HepG2 cells. The RealTime-Glo MT Cell Viability Assay is a nonlytic, homogeneous, bioluminescent method to measure cell viability in real time using a simple, plate-based method. The assay involves adding NanoLuc luciferase and a cell-permeant prosubstrate to cells in culture. Viable cells reduce the proprietary prosubstrate to generate a substrate for NanoLuc luciferase. This substrate diffuses from cells into the surrounding culture medium, where it is rapidly used by the NanoLuc Enzyme to produce a luminescent signal. The signal correlates with the number of viable cells, making the assay well suited for cytotoxicity studies.
Tox21 Assay Protocol Summary:
The mixture of HepG2 cell suspension and reagents were dispensed at 600cells/6 ul/well in 1536-well tissue culture treated black solid bottom plates using a Multidrop dispenser. After the assay plates were incubated at a 37 C/5% CO2 incubator for 5 hours, 23 nL of compounds dissolved in DMSO, positive and negative controls was transferred to the assay plate by a pintool work station. The plates were incubated at 37 C for 40 hours. The luminescence intensity were measured at 0h, 8h, 16h, 24h, 32h and 40h time points using ViewLux plate reader during compound treatment.
In the case of `Brc1ccc(Oc2ccccc2)cc1`, the Potency result is “inactive”.

Regarding `Clc1ccc(C(OCCN2CCCCC2)c2ccccc2)cc1` (stereo not given), the Potency entry was “inactive”.

Consider `CO/N=C(/C(=O)OC)c1ccccc1COc1ccccc1C`, for which the Potency result was “inactive”.

For the compound `O=Cc1ccc(Cl)cc1Cl`, the Potency result was “inactive”.

`O=[N+]([O-])c1cc(C(F)(F)F)cc([N+](=O)[O-])c1Cl`: the Potency result is “inactive”.

For the compound `O=C(NC(=O)c1c(F)cccc1F)Nc1ccc(OC(F)(F)C(F)OC(F)(F)F)c(Cl)c1` (stereo not given), the Potency result is “inactive”.

For the compound `CCOP(=S)(OCC)SCn1nnc2ccccc2c1=O`, the Potency result is “inactive”.

As to `CCCCN(N=O)C(=N)N[N+](=O)[O-]`, the Potency entry was “inactive”.

Regarding `COc1nn(C(=O)NS(=O)(=O)c2ccccc2OC(F)(F)F)c(=O)n1C`, the Potency entry was “inactive”.

Consider `CCN(C)N=O`, for which the Potency result was “inactive”.

`CC(c1ccc(O)cc1)(c1ccc(O)cc1)c1ccc(O)cc1`: the Potency result was “inactive”.

Regarding `CO/C=C(/C(=O)OC)c1ccccc1COc1cccc(C(F)(F)F)n1`, the Potency entry is “inactive”.

Consider `CN(C)c1ccc(N(C)C)cc1`, for which the Potency result is “inactive”.

Consider `O=C(OC1CCCCC1)c1ccccc1C(=O)OC1CCCCC1`, for which the Potency entry was “inactive”.

Consider `CC(C)O.CC(C)O.OCCN(CCO)CCO.OCCN(CCO)CCO.[Ti]`, for which the Potency entry was “inactive”.

Consider `O=[N+]([O-])c1ccccc1CCl`, for which the Potency entry was “inactive”.

Turning to `CCCCc1c(C)nc(NCC)nc1OS(=O)(=O)N(C)C`, the Potency entry was “inactive”.

In the case of `C=C(C#N)CCC#N`, the Potency result is “inactive”.

Consider `CCOP(=O)(OCC)Oc1ccc([N+](=O)[O-])cc1`, for which the Potency result is “inactive”.

Take `O=NN1CCCCCC1`: the Potency entry was “inactive”.

As for `CCOP(=O)(OCC)SCCSCC`, the Potency result is “inactive”.

For the compound `C=CC(=O)OC(C)(C)C`, the Potency entry is “inactive”.

As to `C=CC(=O)OCC(C)C`, the Potency result was “inactive”.

As to `CC(C)(C)C(O)C(Oc1ccc(Cl)cc1)n1cncn1` (stereo not given), the Potency entry is “inactive”.

In the case of `[CH3][Sn]([CH3])([Cl])[Cl]`, the Potency result was “inactive”.

With `NCCCNCCCN`, the Potency result was “inactive”.

In the case of `C=CC(=O)OCC(C)O` (stereo not given), the Potency result was “inactive”.

As to `O=C1C(Cl)C(CCl)CN1c1cccc(C(F)(F)F)c1` (stereo not given), the Potency result is “inactive”.

In the case of `COP(=O)(OC)O/C(=C/Cl)c1cc(Cl)c(Cl)cc1Cl`, the Potency entry was “inactive”.

Regarding `Oc1ccc(Cl)c(Cl)c1Cl`, the Potency entry is “inactive”.

On to `COC(C)(C)CCC[C@H](C)C/C=C/C(C)=C/C(=O)OC(C)C`, for which the Potency result is “inactive”.

On to `Cc1ccccc1C(=O)Nc1cccc(OC(C)C)c1`, for which the Potency result is “inactive”.

Regarding `CCBr`, the Potency entry was “inactive”.

For the compound `CO[C@@H]1[C@H](OC(=O)NC(=O)CCl)CC[C@]2(CO2)[C@H]1[C@@]1(C)O[C@@H]1CC=C(C)C`, the activity change, negative = cytotoxic is 0.252% [at 15.8 µM].

Take `CC1(C)[C@H](C=C(Cl)Cl)[C@@H]1C(=O)O[C@@H](C#N)c1cccc(Oc2ccccc2)c1`: the Potency entry is “inactive”.

With `CCCCOC(=O)c1ccccc1C(=O)OCc1ccccc1`, the Potency result is “inactive”.

On to `CCCCN=C=O`, for which the Potency entry is “inactive”.

On to `CC(C)(OO)c1ccccc1`, for which the Potency result is “inactive”.

Take `CC(C)(Cl)[N+](=O)[O-]`: the Potency entry was “inactive”.

Turning to `Cn1cc[n+](C)c1` (tested in a mixture with another compound), the Potency result is “inactive”.
